Test results from ChEMBL document CHEMBL2218924, “A broad activity screen in support of a chemogenomic map for kinase signalling research and drug discovery” (Biochem J, 2013).

Key:
[1] = target: Tyrosine-protein kinase SYK (Homo sapiens) (UniProt P43405); conditions: at 10 µM
[2] = target: T1, Serine/threonine-protein kinase TAO1 (Homo sapiens) (UniProt Q7L7X3); conditions: at 1 µM
T1 sequence (whole entry): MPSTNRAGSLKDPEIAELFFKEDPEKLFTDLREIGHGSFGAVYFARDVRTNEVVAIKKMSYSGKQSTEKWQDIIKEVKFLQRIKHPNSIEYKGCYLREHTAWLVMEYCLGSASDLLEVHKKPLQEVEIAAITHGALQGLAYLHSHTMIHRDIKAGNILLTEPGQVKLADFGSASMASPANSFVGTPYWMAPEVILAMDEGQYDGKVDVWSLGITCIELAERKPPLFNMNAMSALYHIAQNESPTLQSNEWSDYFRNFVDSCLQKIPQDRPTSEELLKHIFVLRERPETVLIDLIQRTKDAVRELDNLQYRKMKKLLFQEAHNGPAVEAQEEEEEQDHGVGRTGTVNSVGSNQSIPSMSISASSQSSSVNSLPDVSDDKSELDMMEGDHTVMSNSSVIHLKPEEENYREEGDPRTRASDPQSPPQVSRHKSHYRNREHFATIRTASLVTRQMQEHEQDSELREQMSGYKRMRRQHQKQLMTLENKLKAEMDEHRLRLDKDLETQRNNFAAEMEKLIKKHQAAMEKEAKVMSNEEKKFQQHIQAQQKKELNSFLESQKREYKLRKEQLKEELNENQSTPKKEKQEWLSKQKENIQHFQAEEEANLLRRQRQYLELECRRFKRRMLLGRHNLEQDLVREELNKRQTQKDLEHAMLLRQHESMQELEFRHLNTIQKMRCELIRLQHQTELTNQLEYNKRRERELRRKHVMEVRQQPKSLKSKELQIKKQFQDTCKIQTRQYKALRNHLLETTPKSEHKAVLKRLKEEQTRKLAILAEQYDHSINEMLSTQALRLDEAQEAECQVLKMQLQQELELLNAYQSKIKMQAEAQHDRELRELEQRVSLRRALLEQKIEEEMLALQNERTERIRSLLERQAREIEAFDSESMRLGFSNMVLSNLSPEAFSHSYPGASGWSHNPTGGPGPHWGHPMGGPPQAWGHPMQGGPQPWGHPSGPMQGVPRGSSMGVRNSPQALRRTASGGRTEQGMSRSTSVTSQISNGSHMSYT

[3] = target: T1, Serine/threonine-protein kinase TAO1 (Homo sapiens); conditions: at 10 µM
[4] = target: T2, Serine/threonine-protein kinase TAO2 (Homo sapiens) (UniProt Q9UL54); conditions: at 1 µM
T2 sequence (whole entry): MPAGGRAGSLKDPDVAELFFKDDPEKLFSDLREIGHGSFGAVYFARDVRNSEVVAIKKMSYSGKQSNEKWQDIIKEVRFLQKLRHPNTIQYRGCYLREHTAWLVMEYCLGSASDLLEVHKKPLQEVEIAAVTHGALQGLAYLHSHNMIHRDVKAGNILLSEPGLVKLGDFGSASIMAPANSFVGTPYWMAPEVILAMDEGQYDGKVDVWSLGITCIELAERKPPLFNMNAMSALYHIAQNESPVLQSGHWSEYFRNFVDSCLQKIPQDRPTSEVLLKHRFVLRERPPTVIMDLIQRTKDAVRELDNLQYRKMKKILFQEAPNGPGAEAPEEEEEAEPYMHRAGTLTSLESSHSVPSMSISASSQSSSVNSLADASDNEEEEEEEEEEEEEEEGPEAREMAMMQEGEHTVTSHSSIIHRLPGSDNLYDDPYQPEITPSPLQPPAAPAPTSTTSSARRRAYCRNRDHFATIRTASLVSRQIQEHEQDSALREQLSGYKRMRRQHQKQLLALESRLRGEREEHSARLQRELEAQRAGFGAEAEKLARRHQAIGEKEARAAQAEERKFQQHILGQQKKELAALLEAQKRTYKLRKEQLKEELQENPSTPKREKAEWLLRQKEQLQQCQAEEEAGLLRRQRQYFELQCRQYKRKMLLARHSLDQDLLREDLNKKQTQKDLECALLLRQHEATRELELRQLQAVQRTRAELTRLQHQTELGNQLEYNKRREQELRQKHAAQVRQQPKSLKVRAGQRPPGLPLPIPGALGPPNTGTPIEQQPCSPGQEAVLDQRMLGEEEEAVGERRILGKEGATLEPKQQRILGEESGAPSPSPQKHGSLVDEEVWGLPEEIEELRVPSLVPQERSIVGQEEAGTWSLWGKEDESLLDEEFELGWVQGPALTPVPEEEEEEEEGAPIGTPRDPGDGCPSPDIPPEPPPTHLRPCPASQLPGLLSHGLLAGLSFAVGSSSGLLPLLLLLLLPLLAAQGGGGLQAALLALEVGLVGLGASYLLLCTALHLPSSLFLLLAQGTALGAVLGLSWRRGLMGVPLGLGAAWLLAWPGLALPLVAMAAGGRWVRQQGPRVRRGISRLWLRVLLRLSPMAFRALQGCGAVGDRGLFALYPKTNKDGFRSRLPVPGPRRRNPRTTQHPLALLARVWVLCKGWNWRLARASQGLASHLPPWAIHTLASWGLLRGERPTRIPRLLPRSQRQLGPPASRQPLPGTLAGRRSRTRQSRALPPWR

[5] = target: T2, Serine/threonine-protein kinase TAO2 (Homo sapiens); conditions: at 10 µM
[6] = target: T3, Serine/threonine-protein kinase TAO3 (Homo sapiens) (UniProt Q9H2K8); conditions: at 1 µM
T3 sequence (whole entry): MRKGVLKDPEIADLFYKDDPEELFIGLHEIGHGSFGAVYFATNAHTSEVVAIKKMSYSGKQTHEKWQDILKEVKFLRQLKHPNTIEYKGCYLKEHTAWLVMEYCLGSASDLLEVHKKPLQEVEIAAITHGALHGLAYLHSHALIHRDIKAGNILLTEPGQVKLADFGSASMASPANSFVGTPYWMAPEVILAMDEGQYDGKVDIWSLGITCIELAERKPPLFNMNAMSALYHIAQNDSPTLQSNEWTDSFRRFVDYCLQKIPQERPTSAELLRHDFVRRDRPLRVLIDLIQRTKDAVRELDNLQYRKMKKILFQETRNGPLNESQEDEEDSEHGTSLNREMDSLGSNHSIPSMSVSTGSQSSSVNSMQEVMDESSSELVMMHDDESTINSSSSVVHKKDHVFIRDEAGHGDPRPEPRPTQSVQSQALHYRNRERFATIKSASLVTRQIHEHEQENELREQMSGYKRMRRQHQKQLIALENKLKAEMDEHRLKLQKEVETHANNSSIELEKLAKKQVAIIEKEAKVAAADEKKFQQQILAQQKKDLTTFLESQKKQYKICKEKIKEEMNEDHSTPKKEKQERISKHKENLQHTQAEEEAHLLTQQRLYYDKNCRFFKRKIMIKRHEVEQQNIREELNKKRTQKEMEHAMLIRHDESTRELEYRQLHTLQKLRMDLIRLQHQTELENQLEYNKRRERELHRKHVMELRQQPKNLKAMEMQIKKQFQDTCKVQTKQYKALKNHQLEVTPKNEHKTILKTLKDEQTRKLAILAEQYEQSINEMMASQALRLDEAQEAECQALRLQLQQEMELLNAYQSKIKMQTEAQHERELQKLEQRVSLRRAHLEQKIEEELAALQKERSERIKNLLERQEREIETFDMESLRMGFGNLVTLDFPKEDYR

[7] = target: T4, Mitogen-activated protein kinase kinase kinase 7 (Homo sapiens) (UniProt O43318); conditions: at 10 µM
T4 sequence (whole entry): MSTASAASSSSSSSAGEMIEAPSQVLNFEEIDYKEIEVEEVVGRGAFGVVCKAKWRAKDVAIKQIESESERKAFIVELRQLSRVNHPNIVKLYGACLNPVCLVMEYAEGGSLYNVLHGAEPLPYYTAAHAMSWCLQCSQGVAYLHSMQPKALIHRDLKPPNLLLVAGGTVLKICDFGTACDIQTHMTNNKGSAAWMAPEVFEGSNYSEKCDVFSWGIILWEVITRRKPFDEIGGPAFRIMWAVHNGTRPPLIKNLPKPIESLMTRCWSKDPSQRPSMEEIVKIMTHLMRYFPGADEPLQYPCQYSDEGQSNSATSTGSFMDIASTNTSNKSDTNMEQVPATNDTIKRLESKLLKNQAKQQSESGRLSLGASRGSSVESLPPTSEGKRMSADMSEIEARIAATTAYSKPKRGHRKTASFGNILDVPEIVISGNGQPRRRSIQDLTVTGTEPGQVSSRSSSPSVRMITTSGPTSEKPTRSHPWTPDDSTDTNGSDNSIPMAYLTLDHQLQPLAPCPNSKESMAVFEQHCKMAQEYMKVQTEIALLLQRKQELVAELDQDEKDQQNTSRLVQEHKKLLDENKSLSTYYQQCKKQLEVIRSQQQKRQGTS

[8] = target: T5, Serine/threonine-protein kinase TBK1 (Homo sapiens) (UniProt Q9UHD2); conditions: at 1 µM
T5 sequence (whole entry): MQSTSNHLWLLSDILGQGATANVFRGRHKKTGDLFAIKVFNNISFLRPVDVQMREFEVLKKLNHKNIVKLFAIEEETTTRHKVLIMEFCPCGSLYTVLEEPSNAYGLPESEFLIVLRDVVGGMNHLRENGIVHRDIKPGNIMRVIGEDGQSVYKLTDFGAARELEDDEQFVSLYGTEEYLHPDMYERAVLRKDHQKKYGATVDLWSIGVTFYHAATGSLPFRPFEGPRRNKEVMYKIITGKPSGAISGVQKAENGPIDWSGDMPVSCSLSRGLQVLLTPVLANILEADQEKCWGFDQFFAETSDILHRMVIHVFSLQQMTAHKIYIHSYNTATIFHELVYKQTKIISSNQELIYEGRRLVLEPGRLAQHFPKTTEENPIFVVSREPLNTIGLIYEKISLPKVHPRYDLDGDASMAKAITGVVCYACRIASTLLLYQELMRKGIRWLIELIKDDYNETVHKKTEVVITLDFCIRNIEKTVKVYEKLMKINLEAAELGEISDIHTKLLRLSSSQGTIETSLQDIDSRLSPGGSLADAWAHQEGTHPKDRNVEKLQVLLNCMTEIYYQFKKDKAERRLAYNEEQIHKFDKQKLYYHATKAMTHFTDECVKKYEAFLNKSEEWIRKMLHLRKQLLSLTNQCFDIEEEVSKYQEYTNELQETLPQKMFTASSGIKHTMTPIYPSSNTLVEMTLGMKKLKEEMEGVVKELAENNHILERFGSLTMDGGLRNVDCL

[9] = target: T4, Mitogen-activated protein kinase kinase kinase 7 (Homo sapiens); conditions: at 1 µM
[10] = target: T3, Serine/threonine-protein kinase TAO3 (Homo sapiens); conditions: at 10 µM

COc1cc2ncnc(Nc3cccc(Cl)c3)c2cc1OC
residual activity [1]: 71%
residual activity [2]: 102%
residual activity [3]: 76%
residual activity [4]: 113%
residual activity [5]: 86%
residual activity [6]: 102%

CCN1/C(=C/C(C)=O)Sc2ccc(OC)cc21
residual activity [7]: 80%
residual activity [2]: 75%
residual activity [3]: 46%
residual activity [8]: 70%

O=C1Nc2ccccc2/C1=C\c1c(Cl)[nH]c2ccccc12
residual activity [9]: 99%
residual activity [7]: 77%
residual activity [3]: 63%
residual activity [5]: 44%
residual activity [6]: 85%
residual activity [10]: 40%
residual activity [8]: 72%

Cn1sc(=O)n(Cc2ccccc2)c1=O
residual activity [9]: 85%
residual activity [7]: 79%
residual activity [2]: 87%
residual activity [3]: 85%
residual activity [4]: 95%
residual activity [5]: 91%
residual activity [6]: 91%
residual activity [10]: 91%
residual activity [8]: 61%

Nc1n[nH]c2nc3ccccc3nc12
residual activity [9]: 91%
residual activity [7]: 74%
residual activity [3]: 75%
residual activity [4]: 93%
residual activity [5]: 85%
residual activity [8]: 78%

CN([C@@H](Cc1ccc(OS(=O)(=O)c2cccc3cnccc23)cc1)C(=O)N1CCN(c2ccccc2)CC1)S(=O)(=O)c1cccc2cnccc12
residual activity [9]: 99%
residual activity [7]: 98%

Nc1nccc(-c2c(-c3ccc(F)cc3)ncn2C2CCNCC2)n1
residual activity [7]: 79%
residual activity [5]: 80%

Fc1ccc(-c2nc3n(c2-c2ccncc2)CCS3)cc1
residual activity [7]: 88%
residual activity [2]: 99%
residual activity [3]: 83%
residual activity [10]: 76%

O=C(Nc1ccc(Cl)cc1)c1ccccc1NCc1ccncc1
residual activity [4]: 101%
residual activity [5]: 61%

COc1ccc(COc2ccc(Cc3cnc(N)nc3N)cc2OC)cc1
residual activity [4]: 100%
residual activity [5]: 79%
residual activity [8]: 61%

Nc1ncnc2[nH]nc(Nc3ccc(F)cc3)c12
residual activity [1]: 97%
residual activity [2]: 107%
residual activity [4]: 102%
residual activity [5]: 91%
residual activity [6]: 101%
residual activity [8]: 77%
